PubChem BioAssay AID493220 (National Center for Advancing Translational Sciences (NCATS), 2011)
Inconclusive results are not listed. The source made the active and inactive calls. Calls follow the shape of the full dose curve.

Target: Polyunsaturated fatty acid lipoxygenase ALOX15 (Homo sapiens) (UniProt P16050)
Assay: Inhibitors of 12-hLO (12-human lipoxygenase): 15hLO-1 Cuvette-Based Inhibition Counterscreen Assay for 12hLO Followup Compounds
Details: purified 15hLO-1, UV 234 nm product formation
Summary of the method: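 Purified human 15hLO-1 at 50-200 nM, set to give 0.02-0.04 AU/s, was added to 10 uM arachidonic acid in 25 mM HEPES with 0.01% Triton X-100, pH 8.0. Product formation was followed at 234 nm in a stirred cuvette. IC50 values came from rates at about five inhibitor concentrations.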

Chain of Polyunsaturated fatty acid lipoxygenase ALOX15 (Homo sapiens) (P16050 whole entry, looked up): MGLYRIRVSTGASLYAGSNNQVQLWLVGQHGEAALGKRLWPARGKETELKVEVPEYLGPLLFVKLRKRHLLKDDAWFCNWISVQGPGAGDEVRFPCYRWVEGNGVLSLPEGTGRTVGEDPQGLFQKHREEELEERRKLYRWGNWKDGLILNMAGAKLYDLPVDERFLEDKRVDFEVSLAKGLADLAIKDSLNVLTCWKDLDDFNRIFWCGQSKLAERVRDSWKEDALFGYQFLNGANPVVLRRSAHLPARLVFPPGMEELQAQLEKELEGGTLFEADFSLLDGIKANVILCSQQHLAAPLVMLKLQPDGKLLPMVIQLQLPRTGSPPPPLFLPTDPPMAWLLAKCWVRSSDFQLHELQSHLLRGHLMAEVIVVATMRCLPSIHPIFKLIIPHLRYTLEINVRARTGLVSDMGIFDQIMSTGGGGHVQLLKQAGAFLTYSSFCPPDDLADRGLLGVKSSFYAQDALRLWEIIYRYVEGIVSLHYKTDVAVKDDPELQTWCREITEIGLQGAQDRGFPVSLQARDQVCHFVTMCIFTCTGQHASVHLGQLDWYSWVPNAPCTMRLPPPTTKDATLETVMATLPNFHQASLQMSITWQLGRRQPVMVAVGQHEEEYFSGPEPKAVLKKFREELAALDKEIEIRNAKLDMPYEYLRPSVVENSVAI

For O=C1c2ccccc2NC(c2ccc(Cl)cc2Cl)N1O (stereo not given), which Potency is on record?
Its Potency is 37.4 µM (active).

With O=C(/C=C/c1ccc(O)c(O)c1)c1ccc(S(=O)(=O)N2CCCCCC2)cc1 as the compound, how does the Potency read?
Its Potency is 1.31 µM (active).

For Cc1cccnc1NCc1ccc(O)c2ncccc12, which Potency is on record?
The Potency was 23.9 µM (active).

COc1cc(CNc2ccc(N3CCCC3)cc2)ccc1OCc1ccccc1 was tested. Which outcome did it give?
Its outcome is “inactive”.

How did the Potency turn out when Cc1oc2c(O)c(O)ccc2c(=O)c1-c1cnn(-c2ccccc2)c1 was run?
The Potency was 18.9 µM (active).

For O=C(NC(=S)Nc1ccccc1N1CCCC1)c1ccc([N+](=O)[O-])cc1, which outcome is on record?
Its outcome is “inactive”.

For CC1=NN(c2ccc(Cl)cc2)C(=O)C1C(c1cccc(O)c1)c1c(C)[nH]n(-c2ccc(Cl)cc2)c1=O (stereo not given), which Potency is on record?
The Potency was 22.8 µM (active).

Cc1ccc(C(=O)Nc2nnc(-c3ccco3)o2)cc1 was tested. Which outcome did it give?
Its outcome is “inactive”.

How did the Potency turn out when CC1=NN(c2ccc(Cl)cc2)C(=O)C1C(c1ccccc1O)c1c(C)[nH]n(-c2ccc(Cl)cc2)c1=O (stereo not given) was run?
Its Potency is 20 µM (active).

For Cc1[nH]nc(-c2ccc(O)cc2O)c1-c1ccc(Cl)cc1, which Potency is on record?
The Potency was 9.99 µM (active).

Which outcome does the source give for COc1cc(CNc2ccc(O)cc2)cc(Br)c1OCc1ccccc1F here?
Its outcome is “inactive”.

How did the Potency turn out when Oc1ccc(Cl)cc1-c1cc(-c2ccco2)[nH]n1 was run?
Its Potency is 2.03 µM (active).

COc1ccc(C(=O)Nc2cc(C(=O)c3ccccc3)c(C)oc2=O)cc1 was tested. Which outcome did it give?
Its outcome is “inactive”.

Which Potency does the source give for CN(C)c1nccc(N(Cc2ccccc2)Cc2ccccc2)c1C#N here?
The Potency was 17.7 µM (active).

How did the Potency turn out when Oc1ccccc1-c1cc(-c2ccccc2Cl)[nH]n1 was run?
Its Potency is 1.62 µM (active).
